Data taken from the supplement of paper PMC11732987, “Enantioselective OTUD7B fragment discovery through chemoproteomics screening and high-throughput optimisation” (Communications Chemistry, 2025).

How the values were obtained:
Test in all cases: log2 ratio of Biotin-Ahx-Ub-VS probe labelling (fragment/DMSO); higher = less target engagement (more negative = stronger competition), active = hit call of the paper (q ≤ 0.05, log2 ratio ≤ -1)
Conditions in all cases: compound concentration: 200 uM; treatment time: 3 h
USP19 = molecular target: T1, USP19 (UniProt O94966)
T1 sequence (whole entry): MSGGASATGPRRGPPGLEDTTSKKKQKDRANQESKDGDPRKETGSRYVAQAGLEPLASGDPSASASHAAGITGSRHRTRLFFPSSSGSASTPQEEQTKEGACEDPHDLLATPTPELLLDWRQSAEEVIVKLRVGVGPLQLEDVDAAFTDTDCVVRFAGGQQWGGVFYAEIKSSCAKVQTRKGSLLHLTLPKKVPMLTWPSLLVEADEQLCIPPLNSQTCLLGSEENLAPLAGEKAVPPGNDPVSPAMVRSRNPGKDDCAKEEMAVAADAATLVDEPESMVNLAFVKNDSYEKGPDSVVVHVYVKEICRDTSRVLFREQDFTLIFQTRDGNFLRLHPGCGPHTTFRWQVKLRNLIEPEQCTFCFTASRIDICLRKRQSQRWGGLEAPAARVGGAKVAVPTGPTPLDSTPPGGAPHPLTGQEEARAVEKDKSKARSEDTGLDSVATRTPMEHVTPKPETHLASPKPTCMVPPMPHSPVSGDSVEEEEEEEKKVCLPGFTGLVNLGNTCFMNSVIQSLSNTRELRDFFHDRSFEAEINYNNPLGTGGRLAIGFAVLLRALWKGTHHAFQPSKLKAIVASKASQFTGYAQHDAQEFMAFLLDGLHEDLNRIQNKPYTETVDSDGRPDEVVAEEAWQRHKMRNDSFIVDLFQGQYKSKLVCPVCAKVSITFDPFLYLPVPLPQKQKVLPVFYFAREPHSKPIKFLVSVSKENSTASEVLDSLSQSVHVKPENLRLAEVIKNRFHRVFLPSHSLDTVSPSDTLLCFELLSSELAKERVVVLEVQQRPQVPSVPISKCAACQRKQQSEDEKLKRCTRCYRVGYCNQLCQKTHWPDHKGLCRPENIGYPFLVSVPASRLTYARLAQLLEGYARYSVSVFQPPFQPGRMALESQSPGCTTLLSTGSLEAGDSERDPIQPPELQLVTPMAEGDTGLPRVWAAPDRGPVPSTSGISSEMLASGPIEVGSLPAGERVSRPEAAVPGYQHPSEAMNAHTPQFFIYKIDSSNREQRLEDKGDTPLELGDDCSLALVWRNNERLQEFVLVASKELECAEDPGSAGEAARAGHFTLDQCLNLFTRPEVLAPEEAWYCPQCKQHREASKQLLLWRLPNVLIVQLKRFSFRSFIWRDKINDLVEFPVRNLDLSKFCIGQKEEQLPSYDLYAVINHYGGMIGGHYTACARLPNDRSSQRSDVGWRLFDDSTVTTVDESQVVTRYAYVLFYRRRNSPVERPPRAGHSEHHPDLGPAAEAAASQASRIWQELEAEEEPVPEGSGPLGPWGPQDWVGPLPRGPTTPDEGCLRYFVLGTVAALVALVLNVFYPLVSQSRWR
Procedure, shortened: (§1)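 Labelled DUBs from HEK293T lysate were NeutrAvidin-enriched, digested with LysC and trypsin, and run by diaPASEF LC-MS/MS. Before that, each 495 µg sample in Tris/CHAPS/IGEPAL buffer with protease inhibitors was treated in triplicate with fragment at 200 µM or vehicle for 3 h, then with Biotin-Ahx-Ub-VS at 0.5 µM final for 1 h. Values are average log2 ratios of fragment over vehicle by unpaired t-test, based on global-median-normalised Spectronaut label-free quantities from proteins with ≥2 unique peptides.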

USP24 = USP24 (UniProt Q9UPU5)
Procedure, shortened: as §1

USP25 = molecular target: T2, USP25 (UniProt Q9UHP3)
T2 sequence (whole entry): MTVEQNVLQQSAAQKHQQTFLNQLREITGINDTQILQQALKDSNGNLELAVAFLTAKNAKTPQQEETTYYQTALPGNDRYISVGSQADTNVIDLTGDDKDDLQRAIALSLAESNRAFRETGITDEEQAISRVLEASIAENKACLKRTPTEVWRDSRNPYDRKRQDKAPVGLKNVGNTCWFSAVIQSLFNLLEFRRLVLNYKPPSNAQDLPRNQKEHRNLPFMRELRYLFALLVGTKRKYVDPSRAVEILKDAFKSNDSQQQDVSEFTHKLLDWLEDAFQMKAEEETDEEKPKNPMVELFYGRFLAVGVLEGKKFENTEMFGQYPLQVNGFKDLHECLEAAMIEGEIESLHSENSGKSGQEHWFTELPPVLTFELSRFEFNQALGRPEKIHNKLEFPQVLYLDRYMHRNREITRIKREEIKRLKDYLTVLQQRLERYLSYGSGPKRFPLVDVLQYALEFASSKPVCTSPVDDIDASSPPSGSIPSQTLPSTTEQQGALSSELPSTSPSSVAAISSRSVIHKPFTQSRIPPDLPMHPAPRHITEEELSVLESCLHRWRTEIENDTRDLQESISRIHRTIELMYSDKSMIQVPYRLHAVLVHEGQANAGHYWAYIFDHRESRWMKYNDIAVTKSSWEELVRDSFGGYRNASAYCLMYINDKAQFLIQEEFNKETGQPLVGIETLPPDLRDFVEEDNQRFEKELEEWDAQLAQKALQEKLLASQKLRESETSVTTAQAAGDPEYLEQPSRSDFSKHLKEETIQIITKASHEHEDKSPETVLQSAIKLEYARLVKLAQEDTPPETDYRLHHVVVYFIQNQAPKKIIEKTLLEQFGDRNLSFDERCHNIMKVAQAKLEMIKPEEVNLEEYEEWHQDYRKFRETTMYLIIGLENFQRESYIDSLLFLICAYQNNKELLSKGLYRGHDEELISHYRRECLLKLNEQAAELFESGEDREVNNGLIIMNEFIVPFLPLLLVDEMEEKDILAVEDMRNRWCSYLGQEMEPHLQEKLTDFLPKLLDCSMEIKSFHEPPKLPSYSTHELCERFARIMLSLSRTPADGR
Procedure, shortened: as §1

USP28 = molecular target: T3, USP28 (UniProt Q96RU2)
T3 sequence (whole entry): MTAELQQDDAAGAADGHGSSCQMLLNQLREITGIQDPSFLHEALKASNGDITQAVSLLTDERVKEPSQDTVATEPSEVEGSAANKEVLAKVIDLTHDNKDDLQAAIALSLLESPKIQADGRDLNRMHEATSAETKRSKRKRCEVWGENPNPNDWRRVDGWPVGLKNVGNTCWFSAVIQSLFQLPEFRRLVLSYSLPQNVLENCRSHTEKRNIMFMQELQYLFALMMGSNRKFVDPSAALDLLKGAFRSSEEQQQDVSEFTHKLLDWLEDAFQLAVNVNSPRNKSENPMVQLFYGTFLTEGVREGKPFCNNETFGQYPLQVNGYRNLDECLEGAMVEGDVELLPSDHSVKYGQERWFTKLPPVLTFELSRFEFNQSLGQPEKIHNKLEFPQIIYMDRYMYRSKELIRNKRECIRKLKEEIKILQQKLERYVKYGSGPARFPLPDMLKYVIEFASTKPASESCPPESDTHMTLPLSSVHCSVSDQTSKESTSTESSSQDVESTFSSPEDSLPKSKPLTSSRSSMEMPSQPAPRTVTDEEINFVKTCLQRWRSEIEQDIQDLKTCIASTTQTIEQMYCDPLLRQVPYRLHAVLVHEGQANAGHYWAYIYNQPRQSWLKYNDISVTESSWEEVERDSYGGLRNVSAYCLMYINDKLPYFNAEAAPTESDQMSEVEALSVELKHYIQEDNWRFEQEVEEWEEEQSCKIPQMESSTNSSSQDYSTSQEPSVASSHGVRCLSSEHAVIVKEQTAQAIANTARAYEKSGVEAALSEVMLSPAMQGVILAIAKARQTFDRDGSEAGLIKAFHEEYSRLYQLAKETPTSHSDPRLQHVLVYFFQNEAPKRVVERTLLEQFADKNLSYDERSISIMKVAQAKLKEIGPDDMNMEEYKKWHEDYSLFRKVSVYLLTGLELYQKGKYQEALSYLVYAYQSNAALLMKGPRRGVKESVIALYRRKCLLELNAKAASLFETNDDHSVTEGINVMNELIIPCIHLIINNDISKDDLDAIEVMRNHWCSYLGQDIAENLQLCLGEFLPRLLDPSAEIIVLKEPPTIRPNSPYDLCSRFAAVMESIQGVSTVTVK
Procedure, shortened: as §1

Measured: log2 ratio of Biotin-Ahx-Ub-VS probe labelling

Chain of USP24 (Q9UPU5 whole entry): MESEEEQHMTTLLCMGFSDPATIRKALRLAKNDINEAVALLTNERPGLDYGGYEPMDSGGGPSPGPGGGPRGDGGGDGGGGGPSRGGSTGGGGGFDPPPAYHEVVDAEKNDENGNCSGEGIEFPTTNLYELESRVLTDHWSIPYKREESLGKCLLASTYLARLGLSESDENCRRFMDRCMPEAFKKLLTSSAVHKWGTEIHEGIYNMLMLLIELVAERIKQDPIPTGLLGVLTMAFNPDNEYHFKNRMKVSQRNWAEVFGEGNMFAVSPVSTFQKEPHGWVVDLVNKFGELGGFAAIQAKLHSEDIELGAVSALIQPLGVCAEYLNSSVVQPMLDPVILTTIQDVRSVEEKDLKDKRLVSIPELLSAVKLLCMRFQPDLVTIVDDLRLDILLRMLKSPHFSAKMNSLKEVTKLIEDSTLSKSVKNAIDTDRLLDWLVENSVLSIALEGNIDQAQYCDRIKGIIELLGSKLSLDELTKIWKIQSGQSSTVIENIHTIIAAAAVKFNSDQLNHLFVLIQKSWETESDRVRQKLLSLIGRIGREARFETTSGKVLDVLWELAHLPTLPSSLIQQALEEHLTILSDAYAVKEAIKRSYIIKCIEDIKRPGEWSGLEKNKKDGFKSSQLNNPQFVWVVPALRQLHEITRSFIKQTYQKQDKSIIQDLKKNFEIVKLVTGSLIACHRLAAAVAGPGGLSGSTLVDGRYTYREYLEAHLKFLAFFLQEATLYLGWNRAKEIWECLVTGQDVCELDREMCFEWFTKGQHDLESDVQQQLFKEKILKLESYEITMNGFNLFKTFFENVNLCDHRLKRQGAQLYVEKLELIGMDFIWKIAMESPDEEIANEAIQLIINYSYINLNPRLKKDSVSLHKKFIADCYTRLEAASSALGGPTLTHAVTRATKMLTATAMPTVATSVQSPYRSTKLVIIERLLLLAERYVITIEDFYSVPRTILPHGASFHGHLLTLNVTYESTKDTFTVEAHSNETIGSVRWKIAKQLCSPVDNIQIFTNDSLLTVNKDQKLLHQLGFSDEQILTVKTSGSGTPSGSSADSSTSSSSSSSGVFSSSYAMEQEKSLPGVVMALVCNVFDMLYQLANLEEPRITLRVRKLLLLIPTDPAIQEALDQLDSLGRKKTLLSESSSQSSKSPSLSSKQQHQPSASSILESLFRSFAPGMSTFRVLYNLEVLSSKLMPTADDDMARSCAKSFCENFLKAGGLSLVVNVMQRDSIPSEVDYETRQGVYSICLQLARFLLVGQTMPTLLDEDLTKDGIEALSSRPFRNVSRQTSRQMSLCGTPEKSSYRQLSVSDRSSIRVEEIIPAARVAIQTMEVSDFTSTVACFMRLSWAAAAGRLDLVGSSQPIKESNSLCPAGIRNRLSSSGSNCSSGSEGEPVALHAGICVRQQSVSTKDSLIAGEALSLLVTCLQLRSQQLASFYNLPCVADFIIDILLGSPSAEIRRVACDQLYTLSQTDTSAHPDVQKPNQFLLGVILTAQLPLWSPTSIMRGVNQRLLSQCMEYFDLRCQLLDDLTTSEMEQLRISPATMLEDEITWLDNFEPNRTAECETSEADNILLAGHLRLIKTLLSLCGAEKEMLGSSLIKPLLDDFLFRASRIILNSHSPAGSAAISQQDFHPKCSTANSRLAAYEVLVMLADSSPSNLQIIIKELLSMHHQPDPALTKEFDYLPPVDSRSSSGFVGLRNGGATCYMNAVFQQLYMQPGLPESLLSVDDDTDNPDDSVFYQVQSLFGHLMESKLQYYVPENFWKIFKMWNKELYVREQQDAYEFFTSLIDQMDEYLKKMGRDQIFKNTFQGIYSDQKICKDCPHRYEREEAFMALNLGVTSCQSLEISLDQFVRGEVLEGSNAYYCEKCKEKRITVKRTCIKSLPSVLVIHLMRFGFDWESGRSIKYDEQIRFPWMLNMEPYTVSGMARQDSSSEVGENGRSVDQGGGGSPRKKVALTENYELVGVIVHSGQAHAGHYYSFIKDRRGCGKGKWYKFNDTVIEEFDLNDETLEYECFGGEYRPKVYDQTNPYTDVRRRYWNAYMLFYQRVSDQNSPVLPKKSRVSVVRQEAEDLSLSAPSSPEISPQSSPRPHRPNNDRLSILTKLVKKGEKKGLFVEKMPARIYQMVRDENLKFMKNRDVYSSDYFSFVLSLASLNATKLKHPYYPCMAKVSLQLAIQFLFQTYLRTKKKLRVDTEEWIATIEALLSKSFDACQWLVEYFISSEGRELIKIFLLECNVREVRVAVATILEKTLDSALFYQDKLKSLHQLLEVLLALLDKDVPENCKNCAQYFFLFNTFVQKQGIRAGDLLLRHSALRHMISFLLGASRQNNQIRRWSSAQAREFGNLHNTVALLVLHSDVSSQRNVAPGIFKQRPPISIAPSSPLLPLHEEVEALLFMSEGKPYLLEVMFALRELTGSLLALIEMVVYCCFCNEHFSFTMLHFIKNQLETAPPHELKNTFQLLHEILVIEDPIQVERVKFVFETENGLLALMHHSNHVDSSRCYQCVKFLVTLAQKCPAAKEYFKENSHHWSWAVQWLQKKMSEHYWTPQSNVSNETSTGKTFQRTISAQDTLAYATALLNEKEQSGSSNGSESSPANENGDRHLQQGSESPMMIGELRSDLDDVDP

CC1CCc2onc(CNC(=O)CCl)c2C1 (centres undefined)
inactive: USP19 0.0516 | USP24 0.0469 | USP25 0.00198 | USP28 -0.19
